# Screening data: PubChem, several laboratories
# Only some compounds are listed: those with a hit (about 4.9% of all), similar ones and a draw of the others.
# PP5 inh – inhibitors of human protein phosphatase 5 (PP5); P53041; purified PP5c, OMFP substrate fluorescence; inhibition, % at 6.7 µM; 320,000 tested, 0.18% active; AID 1987;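 active = inhibition above the campaign's mean inhibition across all tested compounds plus 3 SD, cut at about 9.5% in these data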;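 note: 0% = DMSO only and 100% = 100 µM cantharidin control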
# CSC inhib – cancer stem cell inhibition; inhibition, % at 7.5 µM; 300,000 tested, 1.1% active; cancer stem cell-like cells viability, luminescence; AID 2717; in the data active = inhibition above about 75%; inconclusive = no clear call, values can overlap the other calls; tested in HMLE shEcad cells
# PP1 counter – PP1-alpha (human) inhibition in PP5 counter-screen | P62136 | purified PP1alpha, OMFP fluorescence | inhibition, % at 6.7 µM | 320,000 tested, 0.9% active | AID 2235;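 active = inhibition above the mean inhibition of all tested compounds plus 3 SD, computed separately for each screening campaign, cut at about 15% in these data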
# Beta cell apopt – blocks beta cell apoptosis; 300,000 tested, 0.8% active; INS-1E cytokine-induced death, ATP luminescence, 48 h; percent of positive-control rescue, neutral wells zero; protection from apoptosis, % (test concentration not listed); AID 435005;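 active = Every replicate reaches about 75%, or at least half do and their mean reaches it too, limit read from the data; inconclusive = At least half of replicates reach the limit but their mean does not; inactive = Under half of replicates reach the limit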;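 note: 0% = cytokine-treated negative control wells and 100% = positive control rescue; higher means more ATP so stronger rescue from cytokine killing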
# Calb FLC – C. albicans growth modulation with fluconazole; C. albicans CaCi-2 (fluconazole-resistant clinical isolate) + fluconazole, Alamar Blue growth, 48 h; growth inhibition, % (no concentration beside the values); 300,000 tested, 0.57% active; AID 1979;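 active = growth inhibition above about 58% in most replicates, limit read from the data, passing the limit was not always enough; inconclusive = exactly half the replicates above a set limit; inactive = most replicates below a set limit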;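 note: all wells also contain fluconazole at 8 µg/ml as a sub-toxic cotreatment; 0% = median of DMSO wells and 100% = median of geldanamycin control wells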
# Mdm2-MdmX inh – human Mdm2/MdmX binding inhibition; inhibition, % at 8 µM; 330,000 tested, 3% active; SaOS-2 split-luciferase Mdm2/MdmX complementation, luminescence; O15151+Q00987;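 active = inhibition of at least 50% at 8 µM in the primary screen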
# Target sequence (O15151 whole entry, looked up): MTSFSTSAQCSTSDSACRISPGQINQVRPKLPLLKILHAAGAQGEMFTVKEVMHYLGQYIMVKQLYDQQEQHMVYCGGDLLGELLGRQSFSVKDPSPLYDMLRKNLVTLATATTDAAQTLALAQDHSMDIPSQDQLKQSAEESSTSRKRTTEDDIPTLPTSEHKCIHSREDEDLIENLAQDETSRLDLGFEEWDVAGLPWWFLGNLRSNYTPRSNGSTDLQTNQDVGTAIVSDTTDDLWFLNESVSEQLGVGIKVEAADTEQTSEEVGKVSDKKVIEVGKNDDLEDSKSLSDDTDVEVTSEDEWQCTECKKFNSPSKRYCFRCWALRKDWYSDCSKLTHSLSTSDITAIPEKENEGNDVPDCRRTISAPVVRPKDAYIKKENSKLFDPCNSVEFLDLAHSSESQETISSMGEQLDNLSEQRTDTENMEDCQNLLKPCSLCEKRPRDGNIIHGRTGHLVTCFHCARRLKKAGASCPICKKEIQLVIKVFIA
# Target sequence (Q00987 whole entry, looked up): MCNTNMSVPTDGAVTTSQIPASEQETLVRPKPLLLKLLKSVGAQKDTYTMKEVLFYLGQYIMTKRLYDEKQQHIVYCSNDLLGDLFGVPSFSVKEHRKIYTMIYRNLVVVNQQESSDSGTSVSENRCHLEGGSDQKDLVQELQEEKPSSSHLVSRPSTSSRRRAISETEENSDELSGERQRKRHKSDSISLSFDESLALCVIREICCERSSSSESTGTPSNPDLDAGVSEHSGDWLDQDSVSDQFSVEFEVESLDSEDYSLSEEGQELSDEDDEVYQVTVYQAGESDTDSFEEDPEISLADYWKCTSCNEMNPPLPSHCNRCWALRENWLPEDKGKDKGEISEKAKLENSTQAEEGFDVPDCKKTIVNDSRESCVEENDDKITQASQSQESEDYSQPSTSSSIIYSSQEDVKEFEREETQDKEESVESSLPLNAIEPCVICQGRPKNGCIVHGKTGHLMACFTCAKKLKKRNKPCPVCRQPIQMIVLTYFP
# PP1 confirm – confirmation of human PP1 phosphatase inhibitors. purified PP1alpha, OMFP substrate fluorescence. AID 2358. 1,900 tested, 52% active. inhibition, % at 6.7 µM. shares compounds with PP1 counter;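 active = mean PP1 inhibition above a set limit taken from the earlier primary screen, cut at about 15% in these data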
# PP5 counter – counter-screen for PP1 inhibitors: human PP5 phosphatase inhibition | shares compounds with PP1 counter | purified PP5c, OMFP fluorescence | inhibition, % at 6.7 µM | 1,900 tested, 4% active | AID 2360;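 active = mean PP5 inhibition over triplicate wells above about 9.5% taken from the earlier PP1 screen, limit read from the data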
# An asterisk follows results filed as active; ? = inconclusive; · = not tested or not shown.
SMILES,PP5 inh,CSC inhib,PP1 counter,Beta cell apopt,Calb FLC,Mdm2-MdmX inh,PP1 confirm,PP5 counter
COc1ccc(/C(C)=N/Nc2cccc(C(=O)O)c2)cc1OC,-1.5,-6.1,-1.6,-0.6,-2.7,12.7,·,·
COc1ccc(S(=O)(=O)N2CCOCC2)cc1NC(=O)CSc1nnc2n1CCCCC2,·,-12.8,·,1.7,·,-9.0,·,·
c1ccc(-c2nc3cc4ccccc4cc3[nH]2)nc1,1.7,26.5,30.1*,43.9,48.8,-21.3,19.6*,3.6
CCOC(=O)c1c(NC(=O)CSc2nnc3c(n2)[nH]c2ccccc23)sc2c1CCN(C)C2,0.1,-1.1,18.0*,-1.3,-3.6,38.3,11.3,-1.5
CCOc1ccc(NC(=O)c2ccc(NC(=O)c3ccc(CN4CCOCC4)cc3)cc2)cc1,4.2,-5.6,21.6*,4.9,9.4,8.0,40.8*,-5.6
CC(C)C[C@H](NC(=O)c1nc[nH]c1C(=O)NCCCCCNC(=O)OC(C)(C)C)C(=O)OC(C)(C)C,9.9*,3.3,16.3*,9.0,-7.4,0.3,6.5,5.4
COc1ccc(/C=C2\CCCCC2=O)cc1,-2.6,-9.0,-7.7,-4.1,0.8,-4.0,·,·
CCOc1cc(N2CCOCC2)c(OCC)cc1NC(=O)c1c(C)noc1C,·,·,·,·,·,14.9,·,·
O=C(CSc1nnc(SCc2ccc(Cl)cc2)s1)N/N=C/c1c[nH]c2ccccc12,2.1,27.8,25.1*,6.3,-5.7,·,31.6*,0.7
Cc1coc(NC(=O)CSc2nc(-c3ccc(Cl)cc3)cc(C(F)(F)F)c2C#N)n1,2.2,-16.7,1.6,1.9,-6.0,43.9,·,·
O=C(Cc1ccc(F)cc1)Nc1nnc(SCC(=O)NC2CCCC2)s1,-0.7,-4.8,-3.5,-9.7,-9.4,25.6,·,·
COc1ccc(N2CCN(C(=O)Cc3csc(NC(=O)Nc4ccccc4OC)n3)CC2)cc1,1.7,·,-5.8,5.8,-9.9,25.1,·,·
CCCOc1ccc(C(=O)Nc2cc(S(=O)(=O)N3CCOCC3)ccc2N2CCOCC2)cc1,4.1,·,6.3,6.8,·,36.1,·,·
COc1ccc(C(=O)CSc2nnc(CNc3ccc(C)cc3C)n2Cc2ccco2)cc1,9.0,8.9,22.8*,2.2,-4.8,23.0,8.2,0.7
CC(C)c1ccc(NC(=O)c2sccc2-n2cccc2)cc1,2.1,32.8,-0.4,0.5,-8.7,-17.7,·,·
CN(C)C(=O)CCc1ccc2c3c([nH]c2c1)[C@]1(CCC2CCCC2)[C@@H](C(=O)N2CCOCC2)C[C@H](CC(=O)NCCN2CCOCC2)C(=O)N1CC3,·,·,·,·,·,-6.1,·,·
Nc1cc2nc3ccccc3oc-2cc1=O,4.3,-14.7,19.0*,·,·,11.5,1.7,6.7
Cc1ccc2c(c1)-n1c(nc3ccc(C)cc3c1=O)C(Cc1ccc(O)cc1)NC2=O (stereo not drawn),·,-10.8,·,2.4,·,10.5,·,·
Cc1ccc2nc(-c3ccc(SCC(=O)Nc4nnc(C)s4)nc3)[nH]c2c1,2.1,10.8,19.8*,51.0,-7.5,-153.8,25.4*,-1.6
O=C(O)C1C2CCC(O2)C1C(=O)Nc1ccc(O)cc1 (stereo not drawn),43.3*,-4.8,26.7*,-7.0,7.0,14.6,5.4,18.3*
O=C(NCC1CCCO1)c1nc(Cn2ccc([N+](=O)[O-])n2)no1 (stereo not drawn),4.7,13.0,21.1*,2.3,1.1,-5.6,-5.2,-5.3
COc1ccccc1C(=O)NC(CCSC)C(=O)NCCCn1nc(C)cc1C (stereo not drawn),-0.1,-5.3,-4.7,·,1.0,-17.7,·,·
CCc1cc2c(=O)nc3n(c2s1)Cc1ccccc1/C3=C(/O)c1cccc([N+](=O)[O-])c1,-0.4,3.5,-3.4,-1.7,-4.0,18.4,·,·
Cc1ccccc1OCC(=O)N/N=C/c1ccco1,-0.3,3.8,-0.6,-3.8,9.9,1.1,·,·
CCc1ccc(C(=O)COC(=O)c2cc([N+](=O)[O-])ccc2N2CCOCC2)cc1,1.5,32.1,-1.9,13.7,1.9,41.8,·,·
SMILES,PP5 inh,CSC inhib,PP1 counter,Beta cell apopt,Calb FLC,Mdm2-MdmX inh,PP1 confirm,PP5 counter
O=C(NCCS(=O)(=O)N1CCN(c2ccccc2)CC1)c1cccs1,-0.7,·,-2.2,8.2,-4.1,-6.4,·,·
O=C(Nc1nccs1)c1cc2c(s1)-c1ccccc1OC2,-1.1,6.2,22.6*,·,-2.7,-119.9,26.2*,-3.9
CCc1ccccc1NC(=O)CCS(=O)(=O)c1ccc(OC)cc1,-2.0,·,37.1*,·,-8.1,-14.6,-1.9,-5.1
CCCOc1ccc(C(C)=O)cc1CSc1nc(O)cc(=O)[nH]1,-1.1,·,19.0*,0.4,-0.7,10.3,2.9,-0.6
COc1ccc(O)c(C(=O)c2cc(C(=O)NCCc3ccccc3)c(=O)n(CCc3ccccc3)c2)c1,2.2,6.5,8.2,·,37.0,37.7,·,·
CCCOc1ccc(C(=O)NC(=S)NNC(=O)c2c(-c3ccccc3)noc2C)cc1,2.9,30.8,18.4*,17.2,-1.2,32.9,1.3,-1.2
C=Cn1cc[n+](CC(=O)c2ccc(-c3ccccc3)cc2)c1,1.7,19.2,21.7*,4.3,4.7,19.8,-1.6,-0.3
NS(=O)(=O)c1cccc(NC(=O)COC(=O)CNC(=O)c2ccc(-c3ccccc3)cc2)c1,3.4,·,-1.3,-6.3,·,-15.1,·,·
Cc1cccc2c1-c1sc(C(=O)Nc3nccs3)cc1CO2,0.9,17.5,21.4*,0.6,-9.9,-42.6,3.4,-2.9
CCCOc1ccc(/C(O)=C2/C(=O)C(=O)N(c3ccccn3)C2c2ccc(OC)cc2)cc1C (stereo not drawn),-1.1,4.7,31.5*,-2.9,18.9,-13.4,23.1*,-3.1
CN=c1scc(-c2ccccc2F)n1/N=C/c1ccc(O)c(O)c1O,·,·,·,·,7.4,·,·,·
COc1c(N2CCN(C(=S)NCc3ccccc3)C(C)C2)c(F)cc2c(=O)c(C(=O)O)cn(C3CC3)c12 (stereo not drawn),2.8,·,43.3*,30.8,15.9,4.0,32.8*,-4.2
COc1cc(/C=C2\SC(=O)N(c3ccc(O)cc3)C2=O)cc(OC)c1OC,-0.7,-2.9,1.0,2.9,30.2,19.1,·,·
O=C(/C=C/c1ccc(O)c([N+](=O)[O-])c1)c1ccc2ccccc2c1,2.0,-6.2,5.7,-9.7,8.0,14.4,·,·
COC(=O)C1C(=O)C2=C(CC1C)Nc1ccccc1NC2c1ccc(C)s1 (stereo not drawn),1.2,5.8,-2.7,-3.0,-16.5,0.8,·,·
Cc1c(S(=O)(=O)NC2CCCCCC2)c(=O)n(C)c(=O)n1C,1.8,-4.5,-1.0,·,-3.1,3.8,·,·
